# Assay outcomes: PubChem, National Center for Advancing Translational Sciences (NCATS)
# The list is not random: actives were taken first. Their share in the collection is about 2%.
# HttQ103 aggreg = qHTS Multiplex Assay to Identify Dual Action Probes in a Cell Model of Huntington: Aggregate Formation (GFP); PC12 HttQ103-GFP aggregates, Acumen cytometry, 40 h; 1.1% of 220,000 active; Potency, µM (titrated, usually from 46.1 µM), without a hit: top-dose activity change, negative = inhibition, hits mostly inhibitors; also: potency is read from the fitted curve at half-maximal effect; % is scaled to controls: 0 for no effect and ±100 for the full control effect; nearly all actives have a fitted effect of over 60% in size
#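 PC12 cells stably carrying ecdysone-inducible HTT exon 1 Q103–GFP were induced with tebufenozide (100 nM final) and treated with library compounds in titration. GFP aggregates in lysates were counted by laser scanning cytometry.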
# TRb SRC2 PPI = qHTS for Inhibitors of the Interaction of Thyroid Hormone Receptor and Steroid Receptor Coregulator 2. TRbeta-SRC2 peptide binding, fluorescence polarization; receptor liganded with 1 µM T3. Potency, µM (highest dose often 106 µM), for the others: top-dose activity change, negative = inhibition, hits mostly inhibitors. 0.065% of 280,000 active;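 also: potency is read from the fitted curve at half-maximal effect; plate controls were bound peptide for no effect and peptide without receptor for full effect; nearly all actives have a fitted effect of over 50% in size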
# Target sequence (P10828 whole entry, looked up): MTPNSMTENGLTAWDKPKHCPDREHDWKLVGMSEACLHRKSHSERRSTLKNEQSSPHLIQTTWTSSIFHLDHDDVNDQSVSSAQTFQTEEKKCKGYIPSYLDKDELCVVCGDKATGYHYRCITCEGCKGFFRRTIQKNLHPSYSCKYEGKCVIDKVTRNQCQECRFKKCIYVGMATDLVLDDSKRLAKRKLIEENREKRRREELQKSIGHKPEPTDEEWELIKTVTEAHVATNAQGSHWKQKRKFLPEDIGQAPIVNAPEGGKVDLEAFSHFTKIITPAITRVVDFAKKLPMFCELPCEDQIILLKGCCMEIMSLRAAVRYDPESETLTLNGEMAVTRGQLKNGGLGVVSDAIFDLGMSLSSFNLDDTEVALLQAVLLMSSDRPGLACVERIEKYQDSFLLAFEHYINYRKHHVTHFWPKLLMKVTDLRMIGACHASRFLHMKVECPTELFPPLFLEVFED
#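 Human TRb ligand-binding domain (0.6 uM) is mixed with 20 nM Texas Red SRC2 peptide and 1 uM T3; after compound addition and 5 hr at ambient temperature, polarization is measured and normalized to unbound and bound controls.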
# TexasRed fluor = Total Fluorescence Counterscreen for Inhibitors of the Interaction of Thyroid Hormone Receptor and Steroid Receptor Coregulator 2; TRb/SRC2 Texas Red total fluorescence interference; Potency, µM (highest dose often 106 µM), for inactives: top-dose fluorescence change, negative = quenching; 0.29% of 280,000 active; AID 1479, 2009; active = well fitted curve in either direction with a large enough effect; inconclusive = small, poorly fitted or top-dose-only effect; also: potency is read from the fitted curve at half-maximal effect; % is scaled to controls: 0 for no effect and ±100 for the full control effect
#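 Human TRβ ligand-binding domain (0.6 uM) and Texas Red SRC2 peptide (20 nM) in Tris buffer with 1 uM T3 and 5% DMSO were incubated with pinned compound for 5 hr at ambient temperature. Total fluorescence was computed as S + 2P (555/632 nm).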
# KDM4E inh = qHTS Assay for Inhibitors of Human Jumonji Domain Containing 2E (JMJD2E) | JMJD2E catalytic domain, FDH-coupled NADH fluorescence (FDH is formaldehyde dehydrogenase) | Potency, µM (doses to about 57.1 µM), inactives show at the top dose activity change, negative = inhibition, usual class: inhibitors | 1.6% of 230,000 active; active = well fitted inhibition curve with a large enough effect, not every such curve was filed as active; inconclusive = small, poorly fitted or top-dose-only effect, or another doubt; inactive = no such curve, though single readings can be large or run the other way;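 also: potency is read from the fitted curve at half-maximal effect; 0% = wells with enzyme and -100% = buffer wells without enzyme; nearly all actives have a fitted effect of over 50% in size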
# Target sequence (B2RXH2 1-337 limits assumed): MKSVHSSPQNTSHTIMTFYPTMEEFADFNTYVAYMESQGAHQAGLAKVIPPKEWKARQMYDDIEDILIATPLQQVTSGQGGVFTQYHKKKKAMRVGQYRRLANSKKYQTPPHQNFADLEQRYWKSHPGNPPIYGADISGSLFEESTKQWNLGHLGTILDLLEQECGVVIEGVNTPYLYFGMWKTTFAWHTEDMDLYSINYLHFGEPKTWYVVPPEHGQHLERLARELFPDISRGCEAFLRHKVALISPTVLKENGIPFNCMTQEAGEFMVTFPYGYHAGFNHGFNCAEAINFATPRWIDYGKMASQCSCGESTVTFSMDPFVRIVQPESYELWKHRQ
# FBPA coupling cs = qHTS Assay for Inhibitors of Fructose-1,6-bisphosphate Aldolase from Giardia Lamblia: Coupling assay counterscreen; coupling enzyme system counterscreen, AmpLite Red fluorescence; activity change, negative = inhibition, % at 58.2 µM, hits read low; 0.67% of 290,000 active; in the data active = activity change below about -30%; also: % is scaled to controls: 0 for no effect and ±100 for the full control effect
#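 Compounds tested against the coupling enzymes alone at 57.5 uM final; readout was AmpLite Red fluorescence (525/598 nm) after 20 min at RT.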
# HTT ATP protect = qHTS Multiplex Assay to Identify Dual Action Probes in a Cell Model of Huntington: Cytoprotection (ATP); PC12 HTT-Q103 induced, cytoprotection, ATP luminescence, 40 h; Potency, µM (doses to about 56.4 µM), for the others: cytoprotection (ATP increase), usual class: activators; AID 1471, 2008; 0.14% of 230,000 active; also: potency is read from the fitted curve at half-maximal effect; % of control where 0% means no effect; nearly all actives have a fitted effect of over 45% in size
#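 Stable PC12 Q103-GFP cells in serum-supplemented, phenol red-free DMEM; induction by tebufenozide at 100 nM final; compound dose series; cell viability quantified luminescently from ATP.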
# The depositor's hits bear a star; ? = inconclusive; nt = no result shown; ! = repeats disagree; [ ] = another dose, or the depositor's remark. Unless noted, calls follow the shape of the dose curve; as a rule, active = well fitted curve in the direction sought with a large enough effect; inconclusive = small, poorly fitted or top-dose-only effect, or another doubt; inactive = no such curve, though single readings can be large; an effect the other way counts as inactive or inconclusive.
SMILES,HttQ103 aggreg,TRb SRC2 PPI,TexasRed fluor,KDM4E inh,FBPA coupling cs,HTT ATP protect
COc1cccc2c(=O)c3cccc(N)c3[nH]c12,-26.0%,-7.2%,-1.2%,?,-56.2*,nt
Cc1cc(C)nc(SCc2ccc(C(=O)N/N=C/c3ccc(C(=O)O)cc3)cc2)n1,10.0%,0.8%,-1.4%,-4.1%,1.8,3.2%
[O-]/C(=C(\C(=S)Nc1cccc2ccccc12)[n+]1ccccc1)c1cccs1,-5.7%[9.22 µM],-5.6%,1.3%,?,-16.5,-8.3%
Cc1cnc(C(=O)Nc2ccc(C)c(S(=O)(=O)N(C)C)c2)cn1,-4.8%,-16.7%[53 µM],35.5µM*[quencher],-2.7%,-1.6,-4.6%[10 µM]
COc1ccc(/C=C/C(=O)NC(=S)NNC(=O)c2cnccn2)cc1,-31.7%[9.22 µM],0.3%,-1.4%,7.94µM*,2.6,-40.2%[10 µM]
Cc1oc2c(cc(NS(=O)(=O)c3ccc(F)cc3)c3ccccc32)c1C(=O)O,nt,nt,nt,nt,-31.0*,nt
COc1ccc2[nH]c(=O)c(CN(Cc3ccc(C)cc3)Cc3nnnn3CC3CCCO3)cc2c1 (centres undefined),4.4%,-3.4%,0.3%,?,-47.2*,-37.4%
Cc1ccsc1C1NC(=O)c2c(sc3c2CCCC3)N1 (centres undefined),28.2µM*,-5.9%,-5.0%,?,0.0,20.6%[10 µM]
COCc1nnc(NS(=O)(=O)c2ccc(Cl)cc2)s1,nt,nt,nt,nt,-0.4,nt
Cc1ccc(C)c(S(=O)(=O)Nc2cc(SCC(=O)O)c(O)c3ccccc23)c1,-17.8%,?,-22.3%,12.0%,-53.2*,-2.4%[10 µM]
CN(C)c1ncc2nc(CCc3ccccc3)c(=O)n(C[C@H]3CCCO3)c2n1,nt,nt,nt,nt,-3.2,3.8%
CCCCN=C1NN=C(c2cccc([N+](=O)[O-])c2)CS1,-12.4%,4.1%,-1.3%,-9.4%,-2.0,-7.6%[10 µM]
COC(=O)CCC(=O)OC1(C)C(=O)C=C2C=C(C3CC3)N(CCCCO)C=C2C1=O (centres undefined),-12.6%[9.22 µM],10.3%[11.2 µM],-2.3%[11.2 µM],20µM*!,-39.5*!,-17.8%[10 µM]
CCOC(=O)C1=C(C)NC(SCC(=O)OC)=C(C#N)C1c1ccc(C(=O)OC)cc1 (centres undefined),0.0%[9.22 µM],9.1%,1.7%,?,0.2,-29.5%
COC(=O)c1sccc1NC(=O)c1cc(-c2ccc(C)cc2)nc2ccccc12,10.3%,-1.0%,-1.0%,6.0%,0.3,-3.9%
Cc1ccc(NC(=S)Nc2cccc3cnccc23)c(C)c1,-20.2%,4.1%,1.0%,?,-36.3*,-26.0%
NC(=O)c1cc[n+](CC2=C(C(=O)O)N3C(=O)[C@@H](NC(=O)[C@@H](c4ccccc4)S(=O)(=O)[O-])[C@H]3SC2)cc1,nt,3.5%,0.1%,?,nt,nt
O=C(C[n+]1ccccc1)c1ccc(-c2ccccc2)cc1,-11.3%,-5.5%,-3.1%,?,-0.9,?
CN(c1ccccc1)S(=O)(=O)c1cccc(C(=O)Nc2nccs2)c1,-19.7%,-5.1%,-0.9%,?,2.8,-127.4%
O=C(COc1ccccc1)Nc1nnc(S(=O)(=O)Nc2ccccc2)s1,nt,-22.3%,0.0501µM*[quencher],nt,0.3,nt
Cc1c(CNC2CCCCC2)c(C(=O)O)c(C)n1Cc1c(F)cccc1Cl,nt,1.8%,-4.3%,nt,nt,nt
CC(=O)/C(=N/Nc1ccccc1Cl)Sc1nnc(C(O)c2ccccc2)n1-c1ccccc1 (centres undefined),-3.5%,6.3%,0.3%,-7.2%,0.0,24.2%[10 µM]
[O-]/C(=C(\C(=S)Nc1cccc2ccccc12)[n+]1ccccc1)c1ccc2c(c1)OCCO2,-11.2%[9.22 µM],?,-3.0%,?,-46.4*,14.9%
Cn1c(=O)c2c(nc(NCc3ccco3)n2C/C=C/c2ccccc2)n(C)c1=O,10µM*,-10.8%,-2.2%,2.6%,0.8,?
COc1ccc(CCN2C(=O)c3oc4ccc(F)cc4c(=O)c3C2c2ccc(C(C)(C)C)cc2)cc1 (centres undefined),nt,6.0%,-15.9%,nt,nt,nt
SMILES,HttQ103 aggreg,TRb SRC2 PPI,TexasRed fluor,KDM4E inh,FBPA coupling cs,HTT ATP protect
CC(C)N(Cc1nccn1C)C(=O)c1cc(COc2ccc3ncccc3c2)on1,20µM*,-4.8%,-0.9%,-17.9%,2.8,-5.9%
Nc1c(N=Nc2ccc(S(=O)(=O)CCOS(=O)(=O)O)cc2)c(S(=O)(=O)O)cc2cc(S(=O)(=O)O)c(N=Nc3ccc(S(=O)(=O)CCOS(=O)(=O)O)cc3)c(O)c12,nt,29.8%[201 µM],44.7µM*[quencher],nt,nt,nt
CCc1cc(C(=O)c2ccccc2OC)c(N)s1,-3.4%,-15.4%,-0.9%,0.7%,-4.4,5.0%
CCCSc1nnc(Sc2nnnn2-c2ccccc2)s1,22.4µM*,-1.5%,-6.3%,-2.1%,0.4,-57.6%[10 µM]
CCS(=O)(=O)c1oc(-c2ccc(F)cc2)nc1S(=O)(=O)c1ccccc1,nt,-5.7%,5.5%,nt,nt,nt
CC1=C(C)C(=O)C(N2CCOCC2)=CC1=O,?,4.1%,-2.3%,-23.9%,-60.3*,-8.9%[10 µM]
O=C(O)/C=C1\NC(=O)c2ccccc21,-6.6%,-9.2%,0.4%,5.0%,7.3,-1.9%
Cc1ccc(NC(=O)CNC(c2ccccc2)c2ccccc2)c(F)c1,6.0%,-3.0%,-1.5%,-11.8%,-2.8,10.1%[10 µM]
O=C(NCCCNc1ccc(C(F)(F)F)cc1[N+](=O)[O-])c1cc(F)c(F)cc1Cl,?,-8.3%,0.5%,-12.2%,0.5,-50.3%
CCOC(=O)CC(NC(=O)c1cc2ccccc2oc1=O)c1cccc([N+](=O)[O-])c1 (centres undefined),26.6%,1.5%,-0.6%,?,2.7,-0.2%[10 µM]
CCN(CC)c1c([N+](=O)[O-])ncn1C,13.8%,-20.5%,1.1%,2.7%,-0.5,5.0%
COc1ccccc1NS(=O)(=O)c1cc(NC(=O)c2cccs2)ccc1N1CCCCC1,?,2.3%,0.1%,25.1µM*,0.5,-20.6%[0.074 µM]
CCCCn1c(SCC(N)=O)nc2ccc(N3CCOCC3)cc2c1=O,2.0%,-2.1%,-0.3%,?,-40.3*,-17.2%
OC[C@@H]1O[C@@H](n2cnc3c(NCc4ccco4)ncnc32)[C@H](O)[C@H]1O,nt,nt,nt,nt,nt,-82.5%
Cc1ccc(NC(=O)C[n+]2ccn(C3=C([O-])c4ccccc4C3=O)c2)cc1,-7.1%,4.5%,-2.9%,-9.0%,1.7,?
COC(=O)CCC(=O)OC1(C)C(=O)C2=CN(CC(C)C)C(c3ccc(OC)cc3)=CC2=C(Br)C1=O (centres undefined),-25.7%[9.22 µM],0.4%[11.2 µM],-2.4%[11.2 µM],?,-40.3*!,25.3%[10 µM]
Cc1ccc(NC(=O)COC(=O)c2nn(C)cc2Cl)cc1,nt,nt,nt,nt,0.8,nt
